Screening data as filed in PubChem.
TMEM16A act: activators or potentiators of mouse TMEM16A chloride channel | HEK293 TMEM16A/YFP-H148Q/I152L, iodide quench fluorescence; active compounds read low | B-score at 10 µM | hit rate 0.3% among 340,000 | AID 623877;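 active = fluorescence-ratio B-score plate-corrected deviation score at least 3 library SD below zero, with starting fluorescence score within 5 deviations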;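 also: channel opened by trigger with iodide after compound preincubation; score built on the fluorescence ratio of max minus min over baseline; more negative score means more quench and so TMEM16A activation or potentiation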
TMEM16A inh: inhibitors of mouse TMEM16A calcium-activated chloride channel | AID 588511 | hit rate 1.2% among 310,000 | HEK293 TMEM16A/YFP iodide influx fluorescence, ionomycin | Q8BHY3 | normalized B-score (activity score, 25-100; higher = stronger inhibition) at 10 µM;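 active = ratio plate-corrected score three or more library SD toward inhibition, starting fluorescence score within five deviations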;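 also: score derived from kinetic fluorescence span divided by baseline fluorescence per well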
cardiac RTF act: increases calcium sensitivity of human cardiac regulated thin filaments. IANBD-labeled TnC RTF fluorescence at EC20 calcium; 0% EC20 calcium, 100% full calcium. activation, % at 7.2 µM. hit rate 0.24% among 340,000. AID 493008;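 active = activation above the mean over all tested compounds plus 3 SD, cut at about 30% in these data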;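 also: rise in fluorescence read as greater calcium sensitivity of cardiac thin filaments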
RTF Ca sens inh: cardiac RTF calcium desensitization; AID 493244; hit rate 0.12% among 340,000; IANBD-labeled cardiac RTF, Ca2+ fluorescence; inhibition, % at 7.15 µM;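 active = inhibition above the mean inhibition of all tested compounds plus 3 SD, cut at about 17% in these data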;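 also: assay run at fixed EC70 calcium of 1.6 mM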
CRFR2-BP ag: CRF-BP/CRF-R2 complex agonism | HEK293 CRF-R2/CRF-BP, calcium dye fluorescence (FLIPR); percent of saturating CRF peptide response | activation, % at 13.2 µM | hit rate 0.46% among 350,000;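 active = activation of at least 50%, plus an integration ratio under a set limit after plate pattern correction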
CRFR2-BP antag: blocks CRF-induced signaling of the CRF-BP/CRF-R2 complex. HEK293 CRF-R2/CRF-BP, CRF-induced calcium fluorescence. inhibition, % at 11.8 µM. hit rate 0.59% among 350,000. AID 588475;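 active = inhibition of the ligand-induced calcium signal above about 50% at the single tested concentration, limit read from the data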
A number is an active result; . = inactive; / = no result given. In the library only some 2.4% were active in any assay of this set; here they are far more common.

SMILES	TMEM16A act	TMEM16A inh	cardiac RTF act	RTF Ca sens inh	CRFR2-BP ag	CRFR2-BP antag
CC(C)(C)NC(=O)NC(=O)CN1CCN(c2ncc(C(F)(F)F)cc2Cl)CC1	.	25	.	.	.	.
CC1COc2ccccc2N1S(=O)(=O)c1ccc(Cl)cc1 (stereo not drawn)	.	.	.	.	.	.
O=c1[nH]c(CN2CCCCC2)ccc1O	/	/	/	/	.	.
COC(=O)c1cc(NC(=O)c2ccccc2)c(=O)oc1/C=C/Nc1ccc(Oc2ccccc2)cc1	.	/	113	.	138	.
CCCCN(C(=O)c1ccc(N2CCCC2=O)cc1)c1c(N)n(CCC)c(=O)[nH]c1=O	.	/	.	.	.	.
CC1C(=O)N2CCCc3cc(NC(=O)c4ccccc4C(F)(F)F)cc1c32 (stereo not drawn)	.	.	.	.	.	.
Cc1ccc(C(=O)NN2C(=O)/C(=C/c3cn(C)c4ccccc34)SC2=S)cc1	.	.	77	.	.	.
CC1CCCCC12NC(=O)N(CC(=O)OCc1cccc(F)c1)C2=O (stereo not drawn)	-20	/	.	.	.	.
Cc1ccc(C(=O)NNC(=S)NC(=O)c2ccccc2)cc1	.	100	.	.	138	.
O=c1c(Cc2ccc(Cl)cc2Cl)c(O)ccn1Cc1ccc(Cl)cc1	.	100	.	.	.	.
COc1ccc2c(c1)c(/C=C/c1cc[n+](C)cc1)cn2C	.	.	74.5	.	.	.
Cc1ccc(NC(=O)c2cccs2)cc1NC(=O)c1ccc(F)cc1	.	.	.	.	.	.
COc1ccc(N/N=C(/N=Nc2nc(C)cc(=O)[nH]2)c2ccccc2)cc1	.	.	.	.	.	57
CC(=NNC(=O)CSc1nc2ccccc2o1)c1ccco1	.	/	.	.	.	.
COc1ccc(CCNC(=O)c2nn(C)c3c2CS(=O)(=O)c2ccccc2-3)c(OC)c1	.	.	.	.	.	.
CCOC(=O)C(Sc1nnc(-c2ccncc2)o1)C(C)=O (stereo not drawn)	.	.	.	.	.	94.2
Cc1c2cnn(CC(=O)NC3CCCC3)c(=O)c2c(C)n1Cc1ccccc1	.	.	.	.	.	111
COc1ccc(NC(=O)Cn2c3ccccc3c3nc4n(c(=O)c32)CCS4)cc1OC	-54	.	.	.	.	.
CCOC(=O)c1ccc(CNC(=O)c2cc(COc3ccccc3SC)on2)o1	.	.	.	.	.	.
N#C/C(=C(/O)COC(=O)c1ccc(C#N)cc1)c1nc2ccccc2s1	.	25	.	.	.	.
CC(=O)c1c(C)c2c(n1CCN(C)C)CCCC2	.	.	.	.	62.2	.
CCC1CCCCN1Cc1ccc(N)cc1 (stereo not drawn)	.	.	.	.	.	.
O=C1c2cccc3c([N+](=O)[O-])ccc(c23)C(=O)N1O	.	.	.	.	.	.
Cn1c(O)c(N=NC(=O)CNC(=O)c2cccnc2)c2ccccc21	.	.	.	.	.	.
COc1cc(CCc2ccccc2)c(C(=O)O)c(O)c1CC=C(C)C	.	/	.	.	.	61
SMILES	TMEM16A act	TMEM16A inh	cardiac RTF act	RTF Ca sens inh	CRFR2-BP ag	CRFR2-BP antag
CCC1CCCCN1CCCNC(=O)c1cn(C)c2ccc(S(=O)(=O)N(C)C3CCCCC3)cc2c1=O (stereo not drawn)	.	.	.	.	.	56
Cc1ccc(SCc2ccc(C(=O)Nc3ccccc3Br)cc2)cc1	.	.	.	.	74	.
Cc1nn(-c2ccccc2)nc1CNC(=O)c1ncoc1-c1ccccc1	-5.6	.	.	.	.	.
N#CCN1CCC(c2cc(-c3ccco3)n[nH]2)CC1	/	.	/	/	.	.
Cc1cccc(C(=O)NCCC(=O)NCc2ccccc2F)c1	.	/	.	.	.	.
O=C(COC(=O)c1ccc(Cl)c(S(=O)(=O)NCc2ccccc2)c1)NCC1CCCO1 (stereo not drawn)	.	.	.	.	.	.
COc1ccccc1NC(=O)c1csc(-n2nc(C)cc2C(F)(F)F)n1	-4.7	.	.	.	.	.
